# Measured values from PubChem BioAssay (EPA / NIEHS).
# Inconclusive results are not listed. Activity calls are given as the source filed them. How the source made its calls, unless noted: active means hit-call score of the fitted dose curve at least 0.9, where 1 is the maximum; inactive means score below 0.9.
# Tested on: not listed separately
# Experiment: CCTE_Deisenroth_5AR_NBTE_donor: CCTE's 5alpha-reductase NanoBRET Target Engagement Assay […], Deisenroth Lab (AID 2284319)
# Conditions: actives raise or lower the signal
# Method: CCTE_Deisenroth_5AR NBTE (5alpha-reductase NanoBRET Target Engagement Assay) is a cell-based, single-readout assay that uses HEK293T, a human kidney cell line, with measurements taken at 5 hours after chemical dosing in a 384 well plate. This assay includes a primary and secondary screen as well as an autofluorscence screen.CCTE_Deisenroth_5AR NBTE_donor is one of four assay components measured from the CCTE_Deisenroth_5AR NBTE assay. It is designed to make measurements of donor luminescence, as detected by bioluminescence intensity emission signals using spectrometry technology.Data from the assay component CCTE_Deisenroth_5AR NBTE_donor was analyzed into 1 assay endpoint. This assay endpoint, CCTE_Deisenroth_5AR NBTE_donor, was analyzed with bidirectional fitting relative to DMSO as the negative control and baseline of activity. Using a type of inducible reporter, gain or loss-of-signal activity can be used to understand changes in the donor luminescence as related to 5alpha-reductase catalytic function. Furthermore, this assay endpoint can be referred to as a secondary readout, because this assay has produced multiple assay endpoints where this one serves an artifact detection function.
# (§1) For transient expression of the SRD5A2-NanoLuc fusion protein, HEK293T cells are reverse transfected with pNLF1-C-SRD5A2 expression vector and incubated for 20 hours to facilitate fusion protein expression. For assay setup, 384-well non-binding surface (NBS) microplates are pre-dispensed with test chemical across an 8-point concentration series (10 nM - 29.9 uM) with two technical replicates per run. Cell suspensions are dispensed into the microplates and incubated with test chemical for a duration of three hours. Following pre-incubation with test chemical, the testosterone tracer is dispensed into each well and incubated an additional two hours. The total incubation period with test chemical is five hours, with testosterone tracer added the final two hours to reach target engagement equilibrium. For the NanoBRET endpoint measurements, a solution of Nano-Glo substrate and extracellular NanoLuc inhibitor solution is added to each test well and immediately scanned on a plate reader configured with multichromatic emission settings for donor luminescence ([…]) and acceptor fluorescence ([…]). DMSO solvent controls are included as baseline control. Plate-matched samples are run with mock tracer conditions or testosterone tracer to discriminate any potential non-specific substrate interference.
SMILES,outcome,AC50
C[Si](Cn1cncn1)(c1ccc(F)cc1)c1ccc(F)cc1,inactive,
C=C(C)[C@H]1Cc2c(ccc3c2O[C@@H]2COc4cc(OC)c(OC)cc4[C@@H]2C3=O)O1,inactive,
N#CSCSC#N,inactive,
CSC1=N[C@@](C)(c2ccccc2)C(=O)N1Nc1ccccc1,inactive,
CC[C@H](C)[C@H]1O[C@]2(C=C[C@@H]1C)C[C@@H]1C[C@@H](C/C=C(\C)[C@@H](O[C@H]3C[C@H](OC)[C@@H](O[C@H]4C[C@H](OC)[C@@H](NC)[C@H](C)O4)[C@H](C)O3)[C@@H](C)/C=C/C=C3\CO[C@@H]4[C@H](O)C(C)=C[C@@H](C(=O)O1)[C@]34O)O2,,14.2 µM (active)
CCC(CC)Nc1c([N+](=O)[O-])cc(C)c(C)c1[N+](=O)[O-],inactive,
CC(C)N(C(=O)SCC(Cl)=C(Cl)Cl)C(C)C,inactive,
COP(=O)(OC)OC(Br)C(Cl)(Cl)Br (stereo not drawn),inactive,
CN(C)[C@@H]1C(=O)C(C(N)=O)=C(O)[C@@]2(O)C(=O)C3=C(O)c4c(O)cccc4[C@@](C)(O)[C@H]3[C@H](O)[C@@H]12,inactive,

# Tested on: not listed separately
# Experiment: CCTE_Deisenroth_5AR_NBTE_acceptor: CCTE's 5alpha-reductase NanoBRET Target Engagement Assay - Autofluorescence Screen, Deisenroth Lab (AID 2284321);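 further: compound fluorescence in the acceptor channel under 460 nm excitation flags autofluorescence artifacts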
# Conditions: actives raise or lower the signal
# In short: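 HEK293T cell-based NanoBRET assay read 5 h after dosing; this acceptor channel serves as an autofluorescence artifact screen. Chemicals at nominal 100 uM were scanned in three independent runs (n=3), excitation 460 nm. Fitting was bidirectional versus DMSO baseline.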
SMILES,outcome,AC50
C[Si](Cn1cncn1)(c1ccc(F)cc1)c1ccc(F)cc1,inactive,
C=C(C)[C@H]1Cc2c(ccc3c2O[C@@H]2COc4cc(OC)c(OC)cc4[C@@H]2C3=O)O1,inactive,
N#CSCSC#N,inactive,
CSC1=N[C@@](C)(c2ccccc2)C(=O)N1Nc1ccccc1,inactive,
CC[C@H](C)[C@H]1O[C@]2(C=C[C@@H]1C)C[C@@H]1C[C@@H](C/C=C(\C)[C@@H](O[C@H]3C[C@H](OC)[C@@H](O[C@H]4C[C@H](OC)[C@@H](NC)[C@H](C)O4)[C@H](C)O3)[C@@H](C)/C=C/C=C3\CO[C@@H]4[C@H](O)C(C)=C[C@@H](C(=O)O1)[C@]34O)O2,,10 µM (active)
CCC(CC)Nc1c([N+](=O)[O-])cc(C)c(C)c1[N+](=O)[O-],inactive,
CC(C)N(C(=O)SCC(Cl)=C(Cl)Cl)C(C)C,inactive,
COP(=O)(OC)OC(Br)C(Cl)(Cl)Br (stereo not drawn),inactive,
CN(C)[C@@H]1C(=O)C(C(N)=O)=C(O)[C@@]2(O)C(=O)C3=C(O)c4c(O)cccc4[C@@](C)(O)[C@H]3[C@H](O)[C@@H]12,inactive,

# Tested on: SRD5A2 (gene 6716)
# Experiment: CCTE_Deisenroth_5AR_NBTE_ratio: CCTE's 5alpha-reductase NanoBRET Target Engagement Assay - Ratio, Deisenroth Lab (AID 2284322)
# Conditions: actives raise or lower the signal
# Method: CCTE_Deisenroth_5AR NBTE (5alpha-reductase NanoBRET Target Engagement Assay) is a cell-based, single-readout assay that uses HEK293T, a human kidney cell line, with measurements taken at 5 hours after chemical dosing in a 384 well plate. This assay includes a primary and secondary screen as well as an autofluorscence screen.CCTE_Deisenroth_5AR NBTE_ratio is one of four assay components calculated from the CCTE_Deisenroth_5AR NBTE assay. It is designed to measure the ratio of target acceptor fluorophore resonance to donor bioluminescent signals.Data from the assay component CCTE_Deisenroth_5AR NBTE_ratio was analyzed into 1 assay endpoint. This assay endpoint, CCTE_Deisenroth_5AR NBTE_ratio, was analyzed with bidirectional fitting relative to DMSO as the negative control and baseline of activity. Using a type of inducible reporter, gain or loss-of-signal activity can be used to understand changes in 5alpha-reductase catalytic function. Furthermore, this assay endpoint can be referred to as a primary readout. To generalize the intended target to other relatable targets, this assay endpoint is annotated to the misc protein intended target family, where the subfamily is 5-alpha reductase.
# as §1
SMILES,outcome,AC50
C[Si](Cn1cncn1)(c1ccc(F)cc1)c1ccc(F)cc1,inactive,
C=C(C)[C@H]1Cc2c(ccc3c2O[C@@H]2COc4cc(OC)c(OC)cc4[C@@H]2C3=O)O1,,30.6 µM (active)
N#CSCSC#N,,19.5 µM (active)
CSC1=N[C@@](C)(c2ccccc2)C(=O)N1Nc1ccccc1,inactive,
CC[C@H](C)[C@H]1O[C@]2(C=C[C@@H]1C)C[C@@H]1C[C@@H](C/C=C(\C)[C@@H](O[C@H]3C[C@H](OC)[C@@H](O[C@H]4C[C@H](OC)[C@@H](NC)[C@H](C)O4)[C@H](C)O3)[C@@H](C)/C=C/C=C3\CO[C@@H]4[C@H](O)C(C)=C[C@@H](C(=O)O1)[C@]34O)O2,,16.6 µM (active)
CCC(CC)Nc1c([N+](=O)[O-])cc(C)c(C)c1[N+](=O)[O-],inactive,
CC(C)N(C(=O)SCC(Cl)=C(Cl)Cl)C(C)C,inactive,
COP(=O)(OC)OC(Br)C(Cl)(Cl)Br (stereo not drawn),inactive,
CN(C)[C@@H]1C(=O)C(C(N)=O)=C(O)[C@@]2(O)C(=O)C3=C(O)c4c(O)cccc4[C@@](C)(O)[C@H]3[C@H](O)[C@@H]12,inactive,

# Tested on: not listed separately
# Experiment: VALA_MIGHUV1_ScratchOnly_WoundArea: VALA Sciences human Umbilical Vein Endothelial Cell Migration (MIGHUV) Assay, Area of Scratch Wound Inhibited Recovery (AID 2284336; active means hit-call score of the fitted dose curve at least 0.9, where 1 is the maximum)
# Conditions: not given
# In short: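 Wound area remaining after 24 h recovery imaged by Hoechst nuclear fluorescence in scratched HUVEC cultures, chemicals added within 30 min of scratching across a 6-point series. Gain of signal fitted against 0.1% DMSO; cytochalasin D positive control.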
SMILES,outcome,AC50
S=C1NCCN1,inactive,
O=[N+]([O-])c1cc(C(F)(F)F)c(Cl)c([N+](=O)[O-])c1Nc1ncc(C(F)(F)F)cc1Cl,inactive,
CC1=NNC(=O)N(/N=C/c2cccnc2)C1,inactive,
CN(C)[C@@H]1C(=O)C(C(N)=O)=C(O)[C@@]2(O)C(=O)C3=C(O)c4c(O)cccc4[C@@](C)(O)[C@H]3[C@H](O)[C@@H]12,,90.1 µM (active)

# Tested on: not listed separately
# Experiment: VALA_TUBHUV_Agonist_TubuleLength: VALA Sciences human Umbilical Vein Endothelial Tubule Formation (TUBHUV) Agonism Assay (AID 2284337; active means hit-call score of the fitted dose curve at least 0.9, where 1 is the maximum)
# Conditions: not given
# In short: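 Tubule length quantified by CD31 immunofluorescence imaging after fixation. HUVEC-HDF co-cultures (1:3) pre-grown 3 days with 10 ng/ml VEGF, then dosed 3 days in VEGF medium; 0.1 % DMSO vehicle baseline.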
SMILES,outcome,AC50
S=C1NCCN1,inactive,
CC1=NNC(=O)N(/N=C/c2cccnc2)C1,inactive,
CN(C)[C@@H]1C(=O)C(C(N)=O)=C(O)[C@@]2(O)C(=O)C3=C(O)c4c(O)cccc4[C@@](C)(O)[C@H]3[C@H](O)[C@@H]12,,7.49 µM (active)

# Tested on: not listed separately
# Experiment: VALA_TUBIPS_Agonist_CellCount: Viability Assessment in the VALA Sciences human iPS-derived Endothelial Tubule Formation (TUBIPS) Agonism Assay (AID 2284338; active means hit-call score of the fitted dose curve at least 0.9, where 1 is the maximum)
# Conditions: not given
SMILES,outcome,AC50
S=C1NCCN1,inactive,
O=[N+]([O-])c1cc(C(F)(F)F)c(Cl)c([N+](=O)[O-])c1Nc1ncc(C(F)(F)F)cc1Cl,inactive,
CC1=NNC(=O)N(/N=C/c2cccnc2)C1,inactive,
CN(C)[C@@H]1C(=O)C(C(N)=O)=C(O)[C@@]2(O)C(=O)C3=C(O)c4c(O)cccc4[C@@](C)(O)[C@H]3[C@H](O)[C@@H]12,,9.92 µM (active)
